The values below come from PubChem BioAssay AID1508600 (Functional Genomics Laboratory (NCATS/FGL), 2020).

Among all 53,000 sequences or so, about 3,700 (7%) were called active. This excerpt belongs to a sample that is enriched for actives. Unmarked numbers belong to inactive results.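 The calls were made as follows: active = gene knockdowns whose robust z-score for IL-1 alpha signal is at least 2 or at most -2, so actives lie on both sides; inactive = the rest.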

The experiment in a line: Components of the Cytosolic LPS Sensing Pathway: Gene Identification via Genome-wide siRNA Screen.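 Also: robust z of the log signal after scaling to non-targeting control siRNA wells of the plate.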 Conditions: RAW264.7 macrophages, IL-1a HTRF, actives lie on both sides, screened at 100 nM (by protocol), cells primed 5 h with Pam3CSK4 first. Summed up: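 Mouse macrophage line RAW264.7 is transfected with siRNA (100 nM final), grown 48h, primed with TLR ligand Pam3CSK4 5 h and given intracellular LipidA 24 h. IL-1a in supernatant is read by HTRF and viability by luminescence.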
In general terms: TR-FRET usually uses a lanthanide donor and a delayed reading to cut background.
For GCAUACAAAUGCACAUUGATT against Lsg1, the z-score is 2.69 (active).
With GGGCUACUCAAAGAAGAUATT against Galnt5 the figure was -0.357; with GCAUGAUCUCAGGUGUUUGTT against Timm13, -1.54.
With CCACCUUAACUGUUGCUUUTT against Mmp2 the figure was 0.691.
As to CCCAAUGAUCCUAACCAUUTT against Zfp459, the z-score was -1.08.
Turning to CCUAACCAAGAUCCAAUCUTT against 6330549D23Rik, the z-score was -2.85 (active).
Consider CGUGAACAGCUUUAAGGUGTT against Usp27x, for which the z-score was 1.34.
Turning to GGUCACCUUAUAAUUGCCCTT against Btd, the z-score was -2.83 (active).
With GGUUUGUUGUUGUUUUUGGTT against Vezt the figure was 0.44; with CCGCUGCAUAGCAUGUACATT against Dusp23, 0.901; with CCCUUCUCCACCUGAGAGUTT against Orm3, -2.25 (active).
As for “GGACCUGUUUGAUUUGGUGTT against Nf2”, the z-score is 0.8.
Then GGAAGAAUCUGUUACUUUUTT against Rad1, with -0.693; and GGAUCUUCGUACUAGAGGCTT against Cenpx, with 0.0358.
Then GGGAGGAAGAAGAAGGUCATT against Atp1b4, with -0.193; and CGAAAGAGAUGAUGAUAAUTT against Arrdc3, with 0.641; and GGGUCUCUUGUGGUACAUCTT against Cln3, with 3.41 (active).
Consider GGAAUGGACAAAAUGAUUCTT against Cct4, for which the z-score was 1.53.
With GGAUCUUGGCUAAAGAGGGTT against Slc25a25 the figure was 0.0129; with GGCCAGAGUAUCGAUGUUCTT against Slc25a14, -0.566; with GGAAGGAUUGCCUUUAGGATT against Rbm12b2, 0.29.
With GGAGAAAGCUCAGCAUACATT against Usp3 the figure was -0.484.
Then CCCUGAAAAUUAUCGAGCGTT against Galnt18, with -0.493.
For the sequence GGCUUCAUAAGAUCAAAGATT against Lca5l, the z-score was -2.88 (active).
With GGUAUUCUUGGAAGGAGGGTT against Prss22 the figure was 0.153; with GGAGGAUGGUGCCAACAUUTT against Psmc3, -2.02 (active); with GGAAAUAGAUUUUCAGCUCTT against Dnase2b, 0.138.
Take GCUUACUUCCAAGGUCUACTT against Ptch2: the z-score is 0.905.
Take GGGCAUCAGCUAUUAAAGATT against Tpmt: the z-score was 0.488.
With GCAGCUUUUUGAGGUGUUATT against Slc9a7 the figure was 3.07 (active).
Turning to GGAGCUUGCCAUAUUCCUCTT against Leprotl1, the z-score is 0.915.
On to GCACACAUCAAGAAACUUGTT against Mxi1, for which the z-score is 0.963.
With GGUGACUUGGAAGAGCCCATT against Il1rapl2 the figure was -0.637; with GCCUUGGACUGCUUUGGAUTT against Dync1li1, -0.379; with GGUAGUCAUACAGAUAUGUTT against Hey2, 0.973.
Then “GGUUCAUCUGUACAAAAUCTT against Zfp110”, with 0.708; and GGACAAUUAACGAUCCCACTT against Pdxp, with -2.58 (active); and GCUGUUAAGUAAUGACAGATT against Chst7, with 1.54.
Turning to GCUGUUUUAGUAGAGGUAATT against Tsfm, the z-score was -0.708.
For GGAGCUGUAUCGCACGAAATT against Ehd2, the z-score was -0.689.
On to CCCUUUGUGUGGAUUAUAUTT against Sp9, for which the z-score was 2.91 (active).
Consider GUCUGGAUAUUUGACACUATT against Tmem60, for which the z-score was -0.637.
For GGUGAUGUUCUAACCCUGCTT against Trex1, the z-score is -0.0124.
With GGAUCUUACUAUCACCAGCTT against Foxf1 the figure was 1.99; with CGCAUAGAGCCUGUCCUCATT against Spink1, -1.57; with GGACAGCUGGACCUAAAGGTT against Slco4a1, -0.417.
With GGGAGAUGUUUGUUUUCAATT against Mmp16, the z-score was 3.52 (active).
With GCUAAUCGAAGUUGAAAUUTT against Soga3, the z-score is -0.316.
Then GCACAGACAUCUUUUGCCATT against Man2a2, with -1; and CCGCCAGACCUUCAUUACCTT against Chia1, with -0.515.
GGAUAGAAAAUCUGUGUUUTT against Trim60: the z-score is -0.401.
UGUGGUCUUAGAAUCUAGCTT against Tdpoz3: the z-score is 4.49 (active).
Then CCAAUAACUUCGCUUAUAUTT against Ms4a2, with -0.389; and GGGACCAGAUAGAAAUUAUTT against Arhgef25, with 0.414; and GCAUUGUGAAUAUUCAGAUTT against Cers4, with 0.623.
With GGUUCAGCUGACGUAAAAATT against BC048562 the figure was -2.1 (active); with GGAGUUCAUUGUUUGGUUGTT against Nat2, 0.593; with GGGUUUAUGGGCAUGUCCCTT against Adipor2, -0.964.
Then CGUUCUAUGGAAACUGGAGTT against Acot1, with 2.42 (active).
For the sequence CGGUAGAGUGCUUACGCAATT against Camk2g, the z-score was 0.869.
With GCCUUUUUACAGCUCAGGUTT against Zfp975 the figure was -0.623; with GGUCAAGGAGAUCACCUUCTT against Comp, -1.27; with CGUGUAAGUUUUGAUUCUATT against Calr, 0.815.
For the sequence GGGUGACAUGGUGACCAUCTT against Matk, the z-score is 3.54 (active).
With CCUGAUGCAACACAGGUCCTT against Zbtb26 the figure was 0.352.
With GCUAGGUAUCUAAGGAUAUTT against Fig4 the figure was -0.579; with GGCCUUCUCUGACUUUCUGTT against Zfp324, -0.633; with CGAAUAGGGAGCCAUAAGATT against Tubb6, 1.66.
Then GCUGGCGGAGCAAACUCAATT against Foxd3, with 0.756; and GGUCAGAGGUCGACCUAUUTT against Oas1h, with -2.18 (active).
On to GGAAGAUACUAAUAGAGUATT against Enpep, for which the z-score is -0.00304.
In the case of GCUGUCUAGUACAUCUGACTT against Cry2, the z-score is -0.32.
Then GGUUUUGGGUCUAUGCUUCTT against Sde2, with 0.311.
With GGUAUUCGAAGCAUACAAUTT against Pdha2 the figure was 3.47 (active); with CCAUGUCAACGACCAUCAUTT against Glis2, 0.189; with AAUGCUCAGAAAGAAUAACTT against Sprr2e, -0.31.
Take GGCGAGAAACCUUUCAGAUTT against Zic4: the z-score is 4.72 (active).
With GGUCAAGUCACUGGUGACGTT against Fabp3 the figure was -1.73; with GCUUCAGGUCAGUCUCUUCTT against Olfr1042, 0.969.
Turning to GGUAUUUGUAAAUUUGAGGTT against Atl1, the z-score is 0.309.
Turning to CGUGUGCAAAGAAGCUAAATT against Mdm2, the z-score was 1.
For CCGGUAUUACAACAAGUACTT against Atp5j2, the z-score is 1.01.
Turning to GGACUCAAACGACACAUGCTT against Eci2, the z-score was 2.42 (active).
Then GGUCGUAUGGUGCUCAAGATT against Pira1, with -1.76.
Then GGCCGUUUCACUACCAUUCTT against Ier2, with 0.259; and GGCCUGACUUUUUGUCUUATT against Klhl15, with 1.09; and CGACUCCCACCUUUAGGAGTT against Nkx2-5, with 2.5 (active).
With GCUUUAGUGACGGCUCGAATT against Zscan2 the figure was 2.07 (active); with CCCAAUUUUUAGUUGCUAATT against Rab2b, 0.0495.
As for GGUCAUUGGUAGGUCCACUTT against Rusc2, the z-score was 0.338.
As for CCAUAUACCCUUGAAUUCCTT against Tmem185b, the z-score is 0.154.
For the sequence GGAACUUAGAAGUUUACAATT against Caml, the z-score is -0.0418.
With GGUGAAGAGACUGGAGAACTT against Cavin2 the figure was -0.277; with GGGCAAAAGCUGUUACAAGTT against Ahrr, -0.0958.
With GGUACAGAAACAGUUAGUUTT against Olfr432 the figure was 0.328.
Take GGAUAUCAGGGUUGUUAAGTT against Txnl4b: the z-score was 0.952.
Then GGAAGCAAUGUGAGAAAUUTT against Tmem91, with 2.54 (active); and GCAGAAGUCUCGUAUCCAGTT against Arl6ip4, with 0.337; and GCGGUCACACCAAAAGUCATT against Olfr1466, with -1.56.
Then GGAAAUGCCACCAAAGAACTT against Slc38a11, with -0.168.
With GGACAUCUACACCAUUUGGTT against Mplkip the figure was -2.11 (active).
In the case of GGCCGAAUCACAGAAACUCTT against Mrps18a, the z-score is 1.87.
Regarding GGAGUGAGUCCUGAAGCAATT against Ifna12, the z-score is -0.372.
With GCUAUAAUGCUGGAGUCAATT against P3h2 the figure was 0.27; with GGAAGAAGCAACCACAUUCTT against Evl, 0.898; with GGAAGUUUUUGAGAAUGGGTT against Ppp3cc, -0.38.
Then GGAAGGUAAUUGCUUUUAGTT against Gmeb1, with 0.533; and GCGAGGUGUCUCUAUCAACTT against Mrpl11, with 3.37 (active).
